{"source": "PubChem BioAssay AID720531", "about": "(The Scripps Research Institute Molecular Screening Center, 2013)", "note": "About 270 (27%) of roughly 1,000 compounds were called active. The list is a sample of the results. Values without a mark were called inactive. No stated cut-off is given here; in the data, active means inhibition above about 14%; inactive means the rest."}
{"target": "Methyl-CpG-binding domain protein 2 (Homo sapiens) (UniProt Q9UBB5)", "sequence (Q9UBB5 whole entry, looked up, the tested form may be a part)": "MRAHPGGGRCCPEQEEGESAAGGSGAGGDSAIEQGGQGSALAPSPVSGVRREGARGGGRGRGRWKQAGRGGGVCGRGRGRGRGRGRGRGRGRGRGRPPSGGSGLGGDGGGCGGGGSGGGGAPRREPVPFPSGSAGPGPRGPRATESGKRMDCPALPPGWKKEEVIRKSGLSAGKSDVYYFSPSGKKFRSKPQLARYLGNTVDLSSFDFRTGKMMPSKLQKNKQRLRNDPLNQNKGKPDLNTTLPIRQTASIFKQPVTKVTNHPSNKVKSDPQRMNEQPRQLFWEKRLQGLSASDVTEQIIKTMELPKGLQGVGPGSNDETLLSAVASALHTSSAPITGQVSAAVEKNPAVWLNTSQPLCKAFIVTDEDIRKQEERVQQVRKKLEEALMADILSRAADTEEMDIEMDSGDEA", "experiment": "inhibitors of MBD2 binding to methylated DNA, confirmation, biochemical, TR-FRET, DNA-binding domain, human (AID 720531)", "details": "TR-FRET MBD2-DBD binding to methylated oligonucleotide; at 4.4 µM; stronger effect = higher value"}
{"smiles": "COc1ccc(N2C(=O)/C(=C/c3ccco3)C(=O)NC2=S)cc1", "inhibition": "88.4% (active)"}
{"smiles": "Cc1cc(/C=C2/C(=O)NC(=O)N(Cc3ccco3)C2=O)c(C)n1-c1ccc(C(=O)O)cc1", "inhibition": "3.26%"}
{"smiles": "O=C1NC(=O)N(Cc2ccco2)C(=O)/C1=C\\c1ccc(-c2ccc(F)cc2)o1", "inhibition": "4.49%"}
